# Screening results as filed in PubChem.
# Shown are actives, neighbours in structure and some others; about 2.9% of the full set was active somewhere.
# TRPML1 ag: human mucolipin-1 channel agonism; Q9GZU1; TRPML1-expressing cells, Ca2+ dye fluorescence, FDSS; activation, % (concentration not given with the values); 410,000 compounds, 0.12% hits; AID 624414; in the data active = activation above about 50%; inconclusive = mostly about 30% to 49%
#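 Calcium fluorescence on an FDSS kinetic reader gave the read-out. Tet-induced TRPML1-DL cells were plated overnight, dye-loaded (Ca8 with quencher, 45-90 min, room temperature, dark), then read 110 s after compound addition, and again 110 s after 4uM final 54-4 (EC80).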
# D3 antag: D3 dopamine receptor (human) antagonism | max response, negative = inhibition, % | 360,000 compounds, 2.5% hits | D3R cells, DiscoveRx beta-arrestin luminescence, antagonist mode; stronger effect = lower value; in the data active = max response below about -50%; inconclusive = no clear call, values can overlap the other calls
# Target sequence (P35462 whole entry, looked up): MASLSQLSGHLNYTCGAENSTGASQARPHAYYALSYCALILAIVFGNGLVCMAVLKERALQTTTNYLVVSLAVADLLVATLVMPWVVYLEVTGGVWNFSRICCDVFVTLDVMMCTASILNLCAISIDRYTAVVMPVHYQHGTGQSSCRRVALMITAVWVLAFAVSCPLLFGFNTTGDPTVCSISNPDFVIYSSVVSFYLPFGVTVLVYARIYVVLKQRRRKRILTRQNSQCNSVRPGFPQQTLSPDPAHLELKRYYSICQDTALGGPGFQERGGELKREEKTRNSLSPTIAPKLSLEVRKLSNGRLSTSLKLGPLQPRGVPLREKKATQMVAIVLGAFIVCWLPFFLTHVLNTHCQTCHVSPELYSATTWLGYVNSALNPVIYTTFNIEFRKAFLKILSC
#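 Cells expressing the human receptor were seeded at 1500 cells/well, incubated overnight at 37 degrees C in 5% CO2, then exposed to library compounds with dopamine controls for 90 minutes at 37 degrees C before luminescent detection.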
# TRPML1 blocker: blocks the human TRPML1 channel; Q9GZU1; TRPML1-inducible cells, Ca2+ dye fluorescence, FDSS; stronger effect = lower value; inhibition of EC80 agonist-evoked calcium signal; activity change, negative = inhibition, % (no concentration beside the values); 390,000 compounds, 0.02% hits; AID 624415; in the data active = activity change below about -50%; inconclusive = between about -30% and that limit;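 note: stimulus is agonist 54-4 at its EC80 concentration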
#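 Calcium fluorescence in TRPML1-DL cells induced overnight with Tet: a 110 s read after compound pin addition, then a 110 s antagonist read after challenge with 54-4 at 4 uM final (EC80).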
# DRD3 agonist: agonists of human D3 dopamine receptor | P35462 | D3R DiscoveRx beta-arrestin cells, luminescence, 90 min | max activation, % | 410,000 compounds, 0.58% hits | AID 652048; in the data active = max activation above about 30%
#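 Agonist-mode cell screen: cells plated at 1500/well and incubated overnight at 37 °C, then exposed to library compounds for 90 min at 37 °C. Detection reagent was added for 30–60 min at room temperature, and luminescence was read.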
# A number is an active result; – = inactive; ? = inconclusive; · = not tested or not shown; ! = not confirmed by another sample.
SMILES,TRPML1 ag,D3 antag,TRPML1 blocker,DRD3 agonist
Cc1ccc(C2CC(c3ccccc3)=NN2C(=S)Nc2ccccc2)o1 (configuration not stated),–,-51.1,–,–
CCNc1nc(NCC)nc(-n2cc(C(=O)c3cc(Cl)ccc3O)cn2)n1,–,·,·,·
CCNc1nc(-c2sc(NC(=O)C(C)(C)C)nc2C)c(-n2cc(-c3ccccc3)nn2)s1,–,–,·,31
COCCCNc1c2c3c(cccc3[nH]c1=O)C(=O)c1ccccc1-2,113,–,–,–
Cc1cc(C)c2nc(-c3ccncc3)cc(C(=O)N3CCN(Cc4ccccc4Cl)CC3)c2c1,–,–,–,43
O=C(c1ccc([N+](=O)[O-])cc1)N1CCc2ccccc21,–,-55.5,–,–
CC(=O)ON=C1C=CC(=C(C#N)c2ccccc2)C=C1,–,-104.5,·,–
CCOC(=O)/C=C(\C)Sc1cc(O)c2ccccc2c1O,–,-55.3,–,–
CCSc1nnc(NC(=O)NCC(F)(F)F)s1,–,-82.6,–,–
Cc1cccc(CCNC(=O)c2nn(C)c3c2CSc2ccccc2-3)c1,–,·,–,–
Cc1ccc(S(=O)(=O)Cn2cnnn2)cc1,–,-78,–,–
CC(C)(CO)NCc1cccc(OCc2ccc(Cl)cc2)c1,–,–,–,–
CCCCN(C)C(=O)c1[nH]c(C(F)(F)F)nc1-c1ccccc1,–,–,·,–
CCN1C(=O)[C@H]2[C@H]3CN=C(SCc4ccc(C(=O)OC)cc4)N3[C@@](Cc3ccccc3)(C(=O)OC)[C@H]2C1=O,–,?,–,–
COc1cc(/C=C2/SC(=S)N(Cc3ccccc3)C2=O)ccc1O,?,-61.2,–,–
Cc1cccc(NC(=O)Cn2cnc3sc(C)c(S(=O)(=O)N4CCC(C)CC4)c3c2=O)n1,–,–,–,35
Cc1cnc(CN(C)C(=O)c2ccc3oc(Cc4ccccc4)nc3c2)[nH]1,–,–,–,–
COc1cc(/C=C2\SC(=S)N(NC(=O)c3ccncc3)C2=O)ccc1O,·,–,·,–
Cc1ccc(CN2CCC(C)(Oc3cccc(Cl)c3)C2)cc1 (configuration not stated),–,-103,·,–
COc1ccc(NC(=O)COC(=O)CN2C(=O)c3ccccc3C2=O)cc1,–,-54,–,–
COC(=O)[C@@]1(Cc2ccccc2)[C@H]2C(=O)N(Cc3ccccc3)C(=O)[C@H]2[C@H]2CN=C(SCc3ccc(Cl)cc3)N21,–,–,–,–
COC(=O)c1ccc(C)cc1C1CN=NC12Cc1cc(C)ccc1C2=O (configuration not stated),95.4,–,–,–
CC(C)c1ccc(Nc2c(-c3ccccn3)nc3ccccn23)cc1,–,·,–,–
CCc1nn2c(N)c(/C=C3\C=Nc4ccccc43)c(=O)nc2s1,–,-50.1!,–,–
CC(=C(CCOC(=O)C(C)C)SSC(CCOC(=O)C(C)C)=C(C)N(C=O)Cc1cnc(C)nc1N)N(C=O)Cc1cnc(C)nc1N,·,·,·,–
SMILES,TRPML1 ag,D3 antag,TRPML1 blocker,DRD3 agonist
O=C(CN1CCCCC1)NNC(=O)c1cccc(Br)c1,–,-80.3,–,–
Cc1ccc(N2CCN(C(=O)c3c(C)oc4nc(C)nc(N5CCCC5)c34)CC2)c(C)c1,–,·,–,–
Cc1cc(C)c(C)c(OCC(O)CN2CCN(c3ccccn3)CC2)c1 (configuration not stated),–,–,–,63
O=C(Nc1cnc2ccccc2c1)N1CCOCC1,–,-67,–,–
O=C(CCn1c(=O)oc2ccccc21)NCCCN1CCOCC1,–,–,–,–
Cc1ccc(S(=O)(=O)CS(=O)(=O)c2ccc(C)cc2)cc1,–,–,–,–
CCSc1cc(C2C(C#N)=C(N)OC(C)=C2C(=O)OC)c(C)o1 (configuration not stated),–,-67,–,–
COc1cc(C)c(C)cc1S(=O)(=O)Nc1cccc(-c2ccc(N3CCOCC3)nn2)c1,–,·,–,–
O=C1C(=C(c2ccccc2)N2CCOCC2)Cc2ccccc21,–,-124.7,–,–
O=C(NCCCNC(=O)c1cccs1)c1cccs1,–,-64.0,–,–
CC1CCC(C(C)C)C(OC(=O)Cn2c(-c3ccccc3)[n+](C)c3ccccc32)C1 (configuration not stated),–,–,–,–
Cc1ccc(C(=O)NC(=S)Nc2ccccc2C(F)(F)F)cc1C,–,-80.4,–,–
Cn1c(C(=O)NCCN2CCc3ccccc3C2)cc2c(=O)n(C)c3ccccc3c21,–,-88.2,–,–
Cn1c(=O)cc(SCC(=O)NCCN2CCN(c3ccccc3F)CC2)c2cc(Cl)ccc21,–,-63.3,–,–
CS(=O)(=O)c1ncc(Cl)c(C(=O)Nc2ccc(N3CCOCC3)cc2)n1,–,-78,–,–
COc1ccc(NC(=O)CCCS(=O)(=O)c2nc(-c3ccccc3OC)cc(C(F)(F)F)n2)c(OC)c1,–,·,–,–
COc1ccc(Cl)cc1NS(=O)(=O)c1cccc(C(=O)NCC(c2ccco2)N(C)C)c1 (configuration not stated),–,-82,–,–
COc1cccc(CN2CCN(C3CCN(c4ccccc4C)CC3)CC2CCO)c1 (configuration not stated),–,-59.6,–,–
CC(C)Cn1c(=O)c2sccc2n2c(CCCC(=O)NCCc3ccc(Cl)cc3)nnc12,–,·,–,–
COc1ccc(N=Nc2nc(-c3ccccc3)c(-c3ccccc3)[nH]2)cc1,–,?,–,–
O=C1CC(c2ccc(F)cc2)Sc2ccccc2N1 (configuration not stated),–,–,–,–
O=[N+]([O-])c1ccc(Nc2ccc(F)cc2)nc1,–,–,–,–
COc1c(F)c(F)c(C(=O)Nc2ccc3oc(-c4ccncc4)nc3c2)c(F)c1F,–,–,–,–
Cc1ccc(OCC(O)CN2CCN(c3ccc(C)cc3)CC2)cc1 (configuration not stated),–,-88,–,–
Cc1nn2c(N3CCN(C)CC3)c3c(nc2c1-c1ccccc1)CCCC3,–,-50,–,–
SMILES,TRPML1 ag,D3 antag,TRPML1 blocker,DRD3 agonist
Cc1ccc(C)c(N2CCN(C(=O)CCc3nc(-c4ccccc4Cl)no3)CC2)c1,–,–,–,50
CCSc1nnc(NC(=O)c2cccnc2Cl)s1,–,–,–,–
CCN1CCN(CC2CC3C=CC2C3)CC1 (configuration not stated),–,–,–,–
CCCCCCSc1ccc([C@H]2N[C@@](Cc3ccccc3)(C(=O)OC)[C@H]3C(=O)N(C)C(=O)[C@@H]23)cc1,–,-51.3,?,–
CC(C)Oc1ccc(CNS(=O)(=O)c2ccc(-c3cc(C(F)(F)F)on3)s2)cc1,–,·,–,–
O=C(NCCN1CCC(n2c(=O)[nH]c3ccccc32)CC1)N1c2ccccc2Sc2ccccc21,–,-111,·,–
COc1cccc(N2CCN(C(=O)Cn3nc(C)n4c(cc5c(OC)cccc54)c3=O)CC2)c1,–,·,–,–
Cc1cc(C)c(OCCCCNCc2ccccc2)c(Cl)c1,–,-76,–,–
COc1cc(OC)cc(C(=O)N2CCN(C3CCN(Cc4ccccc4)CC3)CC2)c1,–,-62.3,–,–
CCCC(CCC)C(N)=O,·,·,·,58
O=C(c1ccc2c(c1)CCC2)N1CCN(Cc2ccccc2)CC1,–,-61.1,–,–
CC1(C)S[C@@H]2[C@H](NC(=O)[C@H](N)c3ccccc3)C(=O)N2[C@H]1C(=O)OC1OC(=O)c2ccccc21 (some centres not stated),–,-67,–,–
Cc1ccccc1CNC(=O)CCC(=O)N1CCSc2ccccc21,–,·,–,–
COc1ccc(-n2c(C)cc(C(=O)COC(=O)c3ccc(O)cc3O)c2C)cc1,–,–,–,44
